According to PubChem BioAssay AID602 (SRMLSC, 2007):
In all, about 85,000 compounds went through this assay and about 35 (0.04%) were called active. This is one part of a sample in which actives are shown more often than they occur.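 The calls were made as follows: active = viability drop by adding the cancer drug above about 55%, with treated viability meeting a 40% cutoff (limit read from the data); inactive = the rest, inconclusive results apart.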

Experiment: reversal of MRP1-mediated doxorubicin resistance, primary screen, H69AR cells, doxorubicin co-treatment (AID 602);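 as to differential viability (reversal): larger differential means the compound sensitizes cells more to doxorubicin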
Conditions: CellTiter-Glo, 72 h, at 10 µM; for differential viability (reversal): stronger effect = higher value
[1] = H69AR cells + 2 uM doxorubicin, measured here: viability with 2 uM doxorubicin, stronger effect = lower value
[2] = H69AR cells, measured here: cytotoxicity without doxorubicin

Row | Compound | differential viability (reversal) (H69AR cells + 2 uM doxorubicin) | viability [1] [%] | viability [2] [%]
1 | CSC1=NP(=S)(SC)N(C)c2nc3n(c21)CCC3 (stereo not given) | 57.9% (active) | 27.2 | 85.1
2 | CC(=O)NC(=O)NC(C)Cc1ccccc1 (stereo not given) | -9.72% (inactive) | 96.7 | 87
3 | CCN(N=Nc1nonc1OC)c1nonc1OC | 9.43% (inactive) | 86.2 | 95.7
4 | Cn1c(O)c(C=NCCN2CCNCC2)c(=O)n(C)c1=O | 8.13% (inactive) | 85.1 | 93.2
5 | CCOc1ccc(CN(CCCl)CCCl)cc1C(=O)OC | -29% (inactive) | 83.1 | 54.1
